# Structures can show the parent of a compound that is named as a salt.
# Tested on: Saccharomyces cerevisiae BY4741 SeMeCo community
# Test: z-score of subpopulation abundance vs DMSO median, subpopulation auxotrophic for L; higher = larger share of this subpopulation than in DMSO controls
# Details: 10 µM; 24 h; SM minimal medium; subpopulation (auxotrophy): L
# Summary of the method: (§1)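 Cells of a Saccharomyces cerevisiae BY4741 community, carrying four plasmids that each restored one auxotrophy and encoded a distinct fluorescent protein, were pre-grown overnight to OD600 1.0 and diluted to 0.3. A 70 µl volume was added to 384-well plates acoustically predosed with library drugs (10 µM final) and grown 24 h in minimal SM medium. After paraformaldehyde fixation, automated confocal microscopy was used, with single-auxotroph fluorescent strains for thresholds and autofluorescence correction. The abundance of each subpopulation was scored as a z-score against the vehicle-well median.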
row,Compound,z-score of subpopulation abundance
1,CC[C@H]1OC(=O)[C@H](C)[C@@H](O[C@H]2C[C@@](C)(OC)[C@@H](O)[C@H](C)O2)[C@H](C)[C@@H](O[C@@H]2O[C@H](C)C[C@H](N(C)C)[C@H]2O)[C@](C)(O)C[C@@H](C)CN(C)[C@H](C)[C@@H](O)[C@]1(C)O [Azithromycin],0.82
2,CN(C)C[C@@H]1CCn2cc(c3ccccc32)C2=C(C(=O)NC2=O)c2cn(c3ccccc23)CCO1,1.34
3,COc1ccc(C(C)=O)c(O)c1 [Paeonol],0.17
4,O=C(O)c1cn(-c2ccc(F)cc2)c2cc(N3CCNCC3)c(F)cc2c1=O [Sarafloxacin HCl],-0.74
5,CO[C@H]1O[C@@H]2O[C@@]3(C)CC[C@H]4[C@H](C)CC[C@@H]([C@H]1C)[C@@]24OO3 [Artemether],-0.43
6,COc1cccc2c1C(=O)c1c(O)c3c(c(O)c1C2=O)C[C@@](O)(C(C)=O)C[C@@H]3O[C@H]1C[C@H](N)[C@H](O)[C@H](C)O1 [Daunorubicin HCl],-1.28
7,O=C1OC(CN2CCOCC2)CN1/N=C/c1ccc([N+](=O)[O-])o1 (centres undefined) [Furaltadone HCl],-0.94
8,Nc1ccc(S(=O)(=O)Nc2nccs2)cc1 [Sulfathiazole],-0.12
9,NCc1ccccc1CC(=O)N[C@@H]1C(=O)N2C(C(=O)O)=C(CSc3nnnn3CC(=O)O)CS[C@H]12 [Ceforanide],2.29
10,CN(C)CCCN1c2ccccc2CCc2ccc(Cl)cc21 [Clomipramine HCl],-0.45

# Tested on: Saccharomyces cerevisiae BY4741 SeMeCo community
# Test: z-score of subpopulation abundance vs DMSO median, subpopulation auxotrophic for U; higher = larger share of this subpopulation than in DMSO controls
# Details: 10 µM; 24 h; SM minimal medium; subpopulation (auxotrophy): U
# Summary of the method: as §1
row,Compound,z-score of subpopulation abundance
1,CN(C)C[C@@H]1CCn2cc(c3ccccc32)C2=C(C(=O)NC2=O)c2cn(c3ccccc23)CCO1,0.49
2,COc1ccc(C(C)=O)c(O)c1 [Paeonol],0.71
3,O=C(O)c1cn(-c2ccc(F)cc2)c2cc(N3CCNCC3)c(F)cc2c1=O [Sarafloxacin HCl],0.41
4,CO[C@H]1O[C@@H]2O[C@@]3(C)CC[C@H]4[C@H](C)CC[C@@H]([C@H]1C)[C@@]24OO3 [Artemether],0.63
5,O=C1OC(CN2CCOCC2)CN1/N=C/c1ccc([N+](=O)[O-])o1 (centres undefined) [Furaltadone HCl],0.25
6,Nc1ccc(S(=O)(=O)Nc2nccs2)cc1 [Sulfathiazole],0.9
7,NCc1ccccc1CC(=O)N[C@@H]1C(=O)N2C(C(=O)O)=C(CSc3nnnn3CC(=O)O)CS[C@H]12 [Ceforanide],-0.98
8,C[C@@H](O)[C@H]1C(=O)N2C(C(=O)O)=C(S[C@@H]3CN[C@H](C(=O)N(C)C)C3)[C@H](C)[C@H]12 [Meropenem],-0.22

# Tested on: Saccharomyces cerevisiae BY4741 SeMeCo community
# Test: z-score of subpopulation abundance vs DMSO median, subpopulation auxotrophic for H; higher = larger share of this subpopulation than in DMSO controls
# Details: 10 µM; 24 h; SM minimal medium; subpopulation (auxotrophy): H
# Summary of the method: as §1
row,Compound,z-score of subpopulation abundance
1,CC[C@H]1OC(=O)[C@H](C)[C@@H](O[C@H]2C[C@@](C)(OC)[C@@H](O)[C@H](C)O2)[C@H](C)[C@@H](O[C@@H]2O[C@H](C)C[C@H](N(C)C)[C@H]2O)[C@](C)(O)C[C@@H](C)CN(C)[C@H](C)[C@@H](O)[C@]1(C)O [Azithromycin],-0.15
2,CN(C)C[C@@H]1CCn2cc(c3ccccc32)C2=C(C(=O)NC2=O)c2cn(c3ccccc23)CCO1,1.52
3,COc1ccc(C(C)=O)c(O)c1 [Paeonol],0.01
4,O=C(O)c1cn(-c2ccc(F)cc2)c2cc(N3CCNCC3)c(F)cc2c1=O [Sarafloxacin HCl],-0.42
5,CO[C@H]1O[C@@H]2O[C@@]3(C)CC[C@H]4[C@H](C)CC[C@@H]([C@H]1C)[C@@]24OO3 [Artemether],2.67
6,Nc1ccc(S(=O)(=O)Nc2nccs2)cc1 [Sulfathiazole],-1.09
7,NCc1ccccc1CC(=O)N[C@@H]1C(=O)N2C(C(=O)O)=C(CSc3nnnn3CC(=O)O)CS[C@H]12 [Ceforanide],2.15
8,CN(C)CCCN1c2ccccc2CCc2ccc(Cl)cc21 [Clomipramine HCl],-0.49
9,O=C1CN(/N=C/c2ccc(-c3ccc([N+](=O)[O-])cc3)o2)C(=O)N1 [Dantrolene sodium],0.84

# Tested on: Saccharomyces cerevisiae BY4741 SeMeCo community
# Test: z-score of subpopulation abundance vs DMSO median, subpopulation auxotrophic for LU; higher = larger share of this subpopulation than in DMSO controls
# Details: 10 µM; 24 h; SM minimal medium; subpopulation (auxotrophy): LU
# Summary of the method: as §1
row,Compound,z-score of subpopulation abundance
1,CC[C@H]1OC(=O)[C@H](C)[C@@H](O[C@H]2C[C@@](C)(OC)[C@@H](O)[C@H](C)O2)[C@H](C)[C@@H](O[C@@H]2O[C@H](C)C[C@H](N(C)C)[C@H]2O)[C@](C)(O)C[C@@H](C)CN(C)[C@H](C)[C@@H](O)[C@]1(C)O [Azithromycin],0.14
2,CN(C)C[C@@H]1CCn2cc(c3ccccc32)C2=C(C(=O)NC2=O)c2cn(c3ccccc23)CCO1,1.13
3,O=C1OC(CN2CCOCC2)CN1/N=C/c1ccc([N+](=O)[O-])o1 (centres undefined) [Furaltadone HCl],-0.14
4,Nc1ccc(S(=O)(=O)Nc2nccs2)cc1 [Sulfathiazole],0.15
5,C[C@@H](O)[C@H]1C(=O)N2C(C(=O)O)=C(S[C@@H]3CN[C@H](C(=O)N(C)C)C3)[C@H](C)[C@H]12 [Meropenem],-0.26
6,CN(C)CCCN1c2ccccc2CCc2ccc(Cl)cc21 [Clomipramine HCl],0.32
7,O=C1CN(/N=C/c2ccc(-c3ccc([N+](=O)[O-])cc3)o2)C(=O)N1 [Dantrolene sodium],-2.49

# Reference: the supplement of paper PMC8975748
